The values below come from PubChem BioAssay AID485317 (Broad Institute, 2010).

Out of some 290,000 compounds screened, about 11,000 (3.8%) were called active.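 How the source made its calls: active means mean replicate inhibition above about 79%, with every replicate also reaching it (limit read from the data); inconclusive means only one of the two criteria met; inactive means mean below limit and not every replicate reaching it.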 What follows is part of a selection rich in actives, with near analogues and random picks from the rest.

In this assay the target is FAD-linked sulfhydryl oxidase ALR (Homo sapiens) (UniProt P55789). The assay can be described thus: ALR-catalysed DTT oxidation blockers – biochemical, H2O2 detection, HRP-luminol luminescence, single point, primary screen (AID 485317). As to conditions: purified ALR, stronger effect = higher value, concentration not given here.
FAD-linked sulfhydryl oxidase ALR (Homo sapiens), sequence (P55789 whole entry, looked up): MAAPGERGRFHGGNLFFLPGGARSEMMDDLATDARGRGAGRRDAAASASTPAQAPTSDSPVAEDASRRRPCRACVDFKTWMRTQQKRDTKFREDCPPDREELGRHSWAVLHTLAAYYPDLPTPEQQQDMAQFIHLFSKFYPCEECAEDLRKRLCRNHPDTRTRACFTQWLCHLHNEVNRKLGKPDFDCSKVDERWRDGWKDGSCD
In the case of `CC1CC(=O)Nc2ccccc2N1C(=O)COc1ccc2cc(Br)ccc2c1` (centres undefined), the inhibition was 12.2% (inactive). Under `COc1ccc(-c2nc(CS(=O)CC(=O)NCc3ccccc3)c(C)o2)cc1OC` (centres undefined) stands 98.9% (active); under `Cc1cc(NC(=O)CCS(=O)(=O)c2ccc(F)cc2)no1`, -5.46% (inactive).

With `O=C1N[C@@H](Cc2ccccc2)C(=O)N2[C@H]1C[C@]1(Br)c3ccccc3N(S(=O)(=O)c3ccccc3)[C@H]21`, the inhibition is -12.1% (inactive).

For `COC(=O)c1cccc(NC(=O)CSc2nc(C)cc(=O)[nH]2)c1`, the inhibition is 98.5% (active).

Consider `Cc1cccc(C(=O)N2CCC(c3nc4ccccc4s3)CC2)c1`, for which the inhibition is -11.6% (inactive).

With `N#Cc1c(-c2ccc(F)cc2)nc(-c2ccccc2)[nH]c1=O`, the inhibition is 47.4% (inactive). Take `O=C(OCCOCn1cc(Br)c(=O)[nH]c1=O)c1ccccc1`: the inhibition is 18.4% (inactive). Regarding `COc1cccc(N2CC(NS(=O)(=O)c3ccc(Cl)cc3)CC2=O)c1` (centres undefined), the inhibition was -2.83% (inactive). For the compound `COCCCn1c(SCC(=O)Nc2oc(C)c3c(C)n[nH]c(=O)c23)nc2sc3c(c2c1=O)CCC3`, the inhibition is -9.92% (inactive). The result for `S=C(NCC1CCCO1)N1CCN(c2ccc(Cl)c(Cl)c2)CC1` (centres undefined) reads 0.527% (inactive); that for `CC(=O)Nn1cc2c(=O)n(C)c(=O)n(C)c2c1`, -9.4% (inactive); that for `Cc1cc(Br)ccc1NC(=O)CN(C)C(=O)CN1C(=O)NC2(CCCC2)C1=O`, -8.04% (inactive). The result for `O=C(O)c1ccccc1CSc1nc2ccccc2s1` reads 98.5% (active); that for `O=C(C[C@H]1C/C=C\C[C@@H](NC(=O)OCC2c3ccccc3-c3ccccc32)C(=O)O[C@@H](c2ccccc2)CNC1=O)N[C@H](CO)Cc1ccccc1`, 0.728% (inactive). The result for `CCOc1ccc(-c2cc(C(=O)N/N=C/c3ccc(O)cc3)c3ccccc3n2)cc1` reads 1.65% (inactive). `CSc1ccc(NC(=O)/C=C/C(=O)O)cc1`: the inhibition was 0.113% (inactive). The result for `CCCCn1c(-c2cccc(C)c2)nc2cc3[nH]c(=O)c(C(C)C)nc3cc21` reads -32.5% (inactive); that for `Oc1c(Br)cc(/C=N/NC(=S)NCC2CCCO2)cc1Br` (centres undefined), 96.2% (active); that for `CCN(CC)CCCNC(=O)CCc1ccccc1`, -4.98% (inactive). Under `O=C(NNC(=O)c1ccco1)Nc1ccccc1` stands 39.9% (inactive); under `COc1ccc(/C=C/C(=O)c2ccc(OC)cc2O)cc1`, -17.6% (inactive); under `CCC1CO/C(=C(\C(=C(Cl)Cl)N2CCOCC2)[N+](=O)[O-])N1` (centres undefined), 81% (active). The result for `CCn1c(CNC(=O)c2ccc(OC)c(OC)c2)nnc1SCC(=O)Nc1ccccc1` reads -2.46% (inactive).
